In PubChem BioAssay AID1240 (Sanford-Burnham Center for Chemical Genomics, 2008):
Where “and” joins values, the source holds several entries; their conditions need not be identical. Equal values may be shown once. Hit rate of the full screen: of about 50,000 compounds, about 800 (1.6%) showed an effect of 50% or more. The full list was thinned out, with strong results kept by preference.

These compounds were tested against Bcl-2-like protein 10 (Homo sapiens) (UniProt Q9HD36) (assay: Phenotype converters, Bcl-B/TR3 peptide binding displacement, primary biochemical FP (AID 1240;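 also: 0% = Bcl-B with tracer peptide and DMSO and 100% = tracer peptide lacking Bcl-B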)). Conditions: GST-Bcl-B / FITC-TR3 peptide fluorescence polarization; stronger effect = higher value; compound at 3.75 mg/L.
Sequence of Bcl-2-like protein 10 (Homo sapiens) (Q9HD36 whole entry, looked up): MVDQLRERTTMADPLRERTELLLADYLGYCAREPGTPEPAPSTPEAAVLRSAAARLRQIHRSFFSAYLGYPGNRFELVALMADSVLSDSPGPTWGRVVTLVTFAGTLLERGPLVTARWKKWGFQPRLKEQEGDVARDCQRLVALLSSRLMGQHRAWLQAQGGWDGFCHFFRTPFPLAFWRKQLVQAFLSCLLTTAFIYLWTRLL

Row | SMILES | displacement
1 | CC(NC(=O)COc1ccc(C=C2C(=O)NC(=O)NC2=O)cc1)c1ccccc1 (stereo unspecified) | 7.3%
2 | Cc1nc2c(sc3nc(C)c(C)c(C)c32)c(=O)o1 | 0%
3 | COc1ccc(C(=O)Nc2sc(Cc3ccccc3)c(C)c2C(N)=O)cc1 | -16.5%
4 | COc1ccc(N=Cc2c(O)n(-c3cc(OC)ccc3OC)c(=O)[nH]c2=O)cc1 | 103%
5 | CCc1ccc2oc(-c3ccc(C)c(NC(=O)c4cc(OC)cc(OC)c4)c3)nc2c1 | 13.4%
6 | O=C(Nc1ccc(Br)cc1)c1ccccc1C(F)(F)F | 23.2%
7 | CC1CN(CC(O)COc2ccc3ccccc3c2)CC(C)O1 (stereo unspecified) | 0.2%
8 | O=[N+]([O-])c1ccc(COc2ccccc2/C=N/Nc2nc3ccccc3s2)cc1 | -2.1%
9 | CN(C)/C=C1\N=C(c2ccccc2Br)OC1=O | -1.7%
10 | Cc1cccnc1NC(=O)c1cc2c(ccc3ccccc32)oc1=O | 93%
11 | O=Cc1cc(Br)ccc1OCc1c(F)cccc1Cl | 0.3%
12 | CC(=O)n1cc(/C=C2\N=C(c3cccs3)OC2=O)c(-c2ccccc2)n1 | -0.1%
13 | CCOC(=O)C1=C(C)N=c2s/c(=C/c3cccc([N+](=O)[O-])c3)c(=O)n2C1c1ccccc1Cl (stereo unspecified) | 10.2%
14 | C=CCN1C(=O)C(Cc2ccccc2)S/C1=N/N=C/c1ccccc1 (stereo unspecified) | 3%
15 | COc1ccc(CNC(=O)c2c(-c3c(Cl)cccc3Cl)noc2C)cc1 | 0.9%
16 | O=C(Cn1cc(/C=C2\NC(=S)NC2=O)c2ccccc21)Nc1ccccc1 | -41.9%
17 | Cc1ccccc1C(=O)N1CCN(c2nc3ccc([N+](=O)[O-])cc3s2)CC1 | 161%
18 | NC(=O)Cn1cc(/C=C2\C(=O)NC(=O)N(Cc3ccccc3)C2=O)c2ccccc21 | 17%
19 | Oc1c(Br)cc2oc3c(c2c1/C=N/c1ncn[nH]1)CCCC3 | 8.5%
20 | CN(C)c1ccc(/C=C/c2nc3ccccc3c(=O)n2-c2cccc3ccccc23)cc1 | 105%
21 | O=C1NC(=S)S/C1=C/c1ccc(Oc2ccc(C(F)(F)F)cc2[N+](=O)[O-])c(Cl)c1 | 2.8%
22 | O=C(O)CSc1nnc(-c2ccco2)n1-c1ccccc1 | 0.4%

Row | SMILES | displacement
23 | CC(=O)Nc1ccc(Nc2nc3ccccc3nc2NS(=O)(=O)c2ccc(Cl)cc2)cc1 | -12.5%
24 | CCOc1ccc(N2C(=O)S/C(=C\c3ccc(C)cc3)C2=O)cc1 | -5.8%
25 | Cc1ccc(-c2ccc(OCC(=O)N3CCCc4ccccc43)cc2)cc1 | 59.3%
26 | O=C(CCc1ccccc1)Nc1ccc(Br)cc1 | 9.1%
27 | CC1CCN(C(=O)CN(c2cccc([N+](=O)[O-])c2)S(=O)(=O)c2ccccc2)CC1 | 3.3%
28 | CCOC(=O)c1c(NC(=O)c2ccc(Cl)cc2Cl)sc(C(N)=O)c1C | 88.7%
29 | Cc1ccc(C(=O)N2C(C)CCCC2C)cc1[N+](=O)[O-] (stereo unspecified) | -4%
30 | Cc1ccc(C(=O)Nc2ccc(-c3nc4ncccc4o3)cc2)cc1C | 21.5%
31 | CCN1C(=O)/C(=C\c2cn(Cc3ccccc3)c3ccccc23)SC1=S | 3.3%
32 | COc1cc(/C=C2/C(=O)NC(=O)N(c3ccccc3)C2=O)ccc1OCC(=O)O | 6.2%
33 | O=C(CSc1nc2sc3c(c2c(=O)[nH]1)CCCC3)NCc1ccccn1 | -0.6%
34 | Cc1cc(C(=O)NC2CCSC2=O)ccc1[N+](=O)[O-] (stereo unspecified) | -2.7%
35 | CCC1=NN2C(=N)/C(=C/c3ccc(F)cc3)C(=O)N=C2S1 | 7.5%
36 | Oc1c(C=Nc2cccc3nsnc23)sc2ccccc12 | -12.3%
37 | COc1ccc(C(=O)N2CCN(Cc3cccc4ccccc34)CC2)cc1OC | -5.2%
38 | CN1C(=O)NC(=O)/C(=C/c2ccc(-c3ccc(Cl)cc3)o2)C1=O | 37%
39 | O=C1NC(=O)N(c2ccc(Cl)cc2)C(=O)/C1=C\c1ccc(-c2ccc([N+](=O)[O-])cc2)o1 | 105%
40 | CC1CN(C(=O)c2ccccc2C(=O)c2ncc[nH]2)CC(C)O1 (stereo unspecified) | -0.9%
41 | CC(=O)NC1=NC(=O)/C(=C\c2ccccc2C)S1 | -6.5%
42 | CCc1ccccc1NC(=O)c1c(NC(=O)c2ccccc2Cl)sc2c1CCC2 | 61.2%
43 | O=C(Nc1nc(-c2ccc(F)cc2)cs1)c1ccccc1[N+](=O)[O-] | 8.9%
44 | CCN(CC)c1ccc(C=C(C(C)=O)C(C)=O)c(OC(C)=O)c1 | 48.6%

Row | SMILES | displacement
45 | COc1cc(OC)c(C(=O)N2CC(=O)Nc3ccccc32)c(OC)c1 | 4.9%
46 | COc1ccc(N2C(=O)C3C(c4ccccc4Cl)OC4(C(=O)c5ccccc5C4=O)C3C2=O)c(OC)c1 (stereo unspecified) | 12.5%
47 | O=C1S/C(=C\c2ccc(Br)cc2)C(=O)N1c1ccc(Cl)cc1 | -3.3%
48 | COc1ccccc1NC(=O)N1CCOCC1 | -6.8%
49 | Cc1ccc(CNC(=O)c2ccc([N+](=O)[O-])cc2Cl)cc1 | 0.9%
50 | COC(=O)C1=C(C)N(c2cc(C)cc(C)c2)/C(=C/c2ccco2)C1=O | 99.6%
51 | CCOC(=O)c1c(NC(=O)c2cc(OCC)c(OCC)c(OCC)c2)sc(C)c1C | -6.2%
52 | Cc1ccc(C(=O)Nc2ccc(NC(=O)c3ccco3)c(Cl)c2)cc1C | -8.9%
53 | COc1ccccc1C1=N/C(=C\c2ccc3c(c2)OCO3)C(=O)O1 | 111%
54 | O=C(Nc1ccccn1)c1cc(-c2ccc(Cl)c(Cl)c2)nc2ccccc12 | 10%
55 | O=C(CCN1C(=O)c2ccccc2C1=O)NC1CCCC1 | 8.5%
56 | O=C(c1ccccc1)N1CCCC2CCCCC21 (stereo unspecified) | 1.6%
57 | CCCC1=NN2C(=N)/C(=C/c3ccccc3C)C(=O)N=C2S1 | 32.9%
58 | O=C(c1ccc(Cl)cc1Cl)N1CCN(c2nc3ccc([N+](=O)[O-])cc3s2)CC1 | 100%
59 | Cc1nnc(SCC(=O)Nc2ccc3c(c2)oc2ccccc23)s1 | -8.5%
60 | CC1=C(C(=O)OC2CCCC2)C(c2ccc(Cl)cc2)NC(=O)N1 (stereo unspecified) | 7.3%
61 | O=C(Cn1cc(/C=C2\SC(=S)NC2=O)c2ccccc21)Nc1ccccc1 | -11.9%
62 | CCOc1ccc(Br)cc1/C=C(\C#N)c1nc2ccc(C)cc2[nH]1 | 72.9%
63 | O=C(/C=C/c1ccc(-c2cccc([N+](=O)[O-])c2)o1)Nc1ccc(Cl)cc1 | 4.5%
64 | O=C(O)CCN1C(=O)/C(=C\c2ccc3c(c2)OCO3)SC1=S | -2.7%
65 | O=C(CCN1C(=O)/C(=C\c2cccs2)SC1=S)Nc1ccc(Cl)cc1 | 77.4%
66 | CCCCOc1ccc(C(=O)Nc2ccc(-c3nc4ncccc4o3)cc2)cc1 | 10.6%

Row | SMILES | displacement
67 | Cc1cc(C=C2C(=O)NC(=S)NC2=O)c(-c2ccccc2)n1-c1ccccc1 | 162%
68 | COc1cc(C=C2C(=O)c3ccccc3C2=O)ccc1OCc1ccc(I)cc1 | -11.5%
69 | Cc1c(NC(=O)c2cccs2)cccc1-c1nc2ncccc2o1 | 3.8%
70 | O=C(COc1ccccc1[N+](=O)[O-])Nc1ccc2oc(-c3ccccc3F)nc2c1 | 2.9%
71 | C#CCn1cc(/C=C2\C(=O)NC(=O)N(c3ccc(C)cc3)C2=O)c2ccccc21 | 66.4%
72 | COc1ccc(C(=O)N2CCN(Cc3ccc4c(c3)OCO4)CC2)cc1OC | 10.6%
73 | CCN1CCN(Cc2c(O)ccc3ccccc23)CC1 | 13.6%
74 | Cc1cc(=O)[nH]c(SCc2cccc(Oc3ccccc3)c2)n1 | -8% and 5.2%
75 | NS(=O)(=O)c1ccc(NC(=O)COc2ccc3ccccc3c2)cc1 | 3%
76 | COc1ccc(N2C(=O)/C(=C/c3ccc(-c4ccccc4[N+](=O)[O-])o3)C(=O)NC2=S)cc1 | 15.9%
77 | COc1ccc(/C=C2\C(=O)NN(c3ccc(Cl)c(Cl)c3)C2=O)cc1OC | -13.2%
78 | Cc1ccccc1NC(=O)C1CC(=O)N(c2ccccc2)C1 (stereo unspecified) | 6.2%
79 | COC(=O)C1=C(C)NC2=C(C(=O)CC(C)(C)C2)C1c1ccc(OC)cc1OC (stereo unspecified) | 11.9%
80 | COc1ccc(NC(=O)C2=C(C)NC(=O)NC2c2cccc(Cl)c2)cc1 (stereo unspecified) | 83.7%
81 | O=C(Nc1ccccc1I)C1CC(=O)N(c2ccc(Br)cc2)C1 (stereo unspecified) | -26%
82 | CCOC(=O)C1=C(O)/C(=C/c2ccc(O)c(OCC)c2)SC1=Nc1ccc([N+](=O)[O-])cc1 | -5.5%
83 | O=C(Nc1c(C(=O)N2CCC(Cc3ccccc3)CC2)cnn1-c1ccccc1)c1ccccc1F | 88.9%
84 | Cc1ccc(C(=O)c2cccc(NC(=O)CC(C)C)c2)cc1C | 12.1%
85 | C=CCc1ccccc1OCCOc1ccc(Br)cc1/C=C1/SC(=S)N(C)C1=O | -1.8%
86 | Cn1c2c(c(=O)n(C)c1=O)C(c1ccc(Br)cc1)C1=C(N2)c2ccccc2C1=O (stereo unspecified) | -10.4%
87 | Cc1cccc(/C=C2/SC(=S)N(CN3CCCCC3)C2=O)c1 | 11.3%
88 | O=C1NC(=Nc2cccnc2)S/C1=C\c1ccc(F)cc1 | 3.5%

Row | SMILES | displacement
89 | CCc1cc(C)cc(OCCOc2ccccc2/C=C2/SC(=S)N(C)C2=O)c1 | 2.3%
90 | O=C(Nc1ccc(-c2nc3ccccc3s2)cc1)c1cc2ccccc2o1 | -6.9%
91 | O=C1NC(=O)N(c2ccccc2)C(=O)/C1=C\c1ccc(-c2ccccc2Cl)o1 | 42.6%
92 | CN(C)c1ccc(/C=N/NC(=O)c2ccc(CN3CCOCC3)cc2)cc1Br | 6.3%
93 | COc1ccc(CN2CCN(Cc3cc(Br)ccc3O)CC2)c(OC)c1 | 1.4%
94 | O=C(N=Nc1c(O)[nH]c2ccc(Br)cc12)c1ccc([N+](=O)[O-])cc1 | 6.8%
95 | CCOc1ccc(/C=C2\SC(=S)N(c3ccc(OC)cc3)C2=O)cc1OC | 114%
96 | CN1C(=O)/C(=C\c2ccccc2OCCOc2ccc([N+](=O)[O-])cc2)SC1=S | 133%
97 | O=C(/C=C/c1ccco1)Nc1nc2ccc(Br)cc2s1 | 59.2%
98 | COc1cc(OC)cc(-c2nc3ccc(C)cc3c(=O)o2)c1 | -17.8%
99 | CCOc1cc(/C=C2\C(=O)NC(=O)N(c3ccc(Cl)cc3)C2=O)cc(Cl)c1OCC(=O)O | -2.8%
100 | COc1ccc(N2C(=O)NC(=O)/C(=C/c3ccc(-c4ccc([N+](=O)[O-])cc4C)o3)C2=O)cc1 | 13.6%
101 | CCC1=NN2C(=N)/C(=C/c3ccc(-c4cccc([N+](=O)[O-])c4)o3)C(=O)N=C2S1 | 124%
102 | Nc1ccc(C(=O)Nc2cccc(O)c2)cc1 | 11.4%
103 | O=C(O)C1C2CCC(O2)C1C(=O)N1CCN(c2ccc(F)cc2)CC1 (stereo unspecified) | -9.7%
104 | O=Cc1cccc(OCc2ccccc2F)c1 | -0.4%
105 | O=C(Nc1ccc(Cc2ccncc2)cc1)c1ccc(-c2ccc(Br)cc2)o1 | 109%
106 | CCN1C(=O)c2cccc3c(NC(=O)c4ccc(Oc5ccccc5)cc4)ccc1c23 | -14.2%
